# Source: PubChem BioAssay (Tox21)
# Values joined by “and” are separate entries in the source; they are usually repeats but may differ in a detail not shown here. Equal values may be shown once. Active and inactive are the calls of the source. Calls come from the whole dose curve.
# Experiment: qHTS assay to identify small molecule agonists of the estrogen related receptor (ERR) signaling pathway from Tox21 library (AID 1224849); note: nearly all actives have a fitted effect of over 15% in size
# Details: ERR reporter cell line, ONE-Glo luciferase, 18 h; at 42.5 µM (top of the series)
# Text: National Center for Advancing Translational Sciences [NCATS]
# NIH Chemical Genomics Center [NCGC]
# U.S. Environmental Protection Agency [EPA]
# National Institutes of Environmental Health Sciences [NIEHS]
# National Toxicology Program [NTP]
# Estrogen related receptors (ERRs), the first orphan nuclear receptors discovered, play an important role in the control of cellular energy metabolism. ERRs are required for high-energy production in response to the environmental challenges. ERR-alpha was also identified as an adverse marker for breast cancer progression; ERR-alpha-positive tumors have a poor prognosis. To screen and to identify environmental compounds that perturb the ERR signaling pathways could provide valuable information for potential therapeutic or preventive measures in the treatment of metabolic disease. For identifying ERR agonists, ERR cell line (provided by NTP) has been used to screen Tox21 10K library.
# The ERR cells were dispensed at 2,000 cells/5 ul/well in 1536-well white plates using a Multidrop dispenser. After the assay plates were incubated at a 37 C/5% CO2 incubator for 6 hours, 23 nL of compounds dissolved in DMSO, positive and negative controls or DMSO only was transferred to the assay plate by a pin tool. The plates were incubated at 37 C for 18 hours. 4 ul/well of One-Glo reagent was added into the assay plates using a Flying Reagent Dispenser. After 30-minute incubation at room temperature, the luminescence intensity in the plates was measured using a ViewLux plate reader.
# % is set by controls: 0 for no effect and ±100 for the full control effect.
row,SMILES,"activity change, positive = activation"
1,C[C@H]1C[C@@H]2[C@H]([C@@H](O)C[C@@]3(C)[C@H]2CC[C@]3(O)C(=O)CO)[C@@]2(C)C=CC(=O)C=C12,-3.14% (inactive)
2,O=C(O)CCCC[C@@H]1SC[C@@H]2NC(=O)N[C@@H]21,7.51% (inactive)
3,CC[C@H](C)C(=O)O[C@H]1C[C@@H](C)C=C2C=C[C@H](C)[C@H](CC[C@@H]3C[C@@H](O)CC(=O)O3)[C@H]21,14.3% (active)
4,N[C@@H](Cc1cc(I)c(Oc2cc(I)c(O)c(I)c2)c(I)c1)C(=O)O,-1.09% (inactive) and 0.396% (inactive)
5,CCCCC(CC)COC(=O)C(C#N)=C(c1ccccc1)c1ccccc1 (stereo not given),-38.1% (inactive)

# Same assay, conditions: ERR reporter cell line, ONE-Glo luciferase, 18 h; at 92.4 µM (top of the series)
row,SMILES,"activity change, positive = activation"
1,C=C(C)C(=O)O[C@H]1C[C@@H]2CC[C@@]1(C)C2(C)C,-82.3% (inactive) and 8.09% (inactive)
2,O=C(Oc1ccccc1)c1ccccc1,4.89% (inactive) and 5.21% (inactive)
3,c1ccc2c(c1)ccc1ccccc12,-34.9% (inactive) and -32.3% (inactive)
4,O=C(CC(C(=O)OC1CCCCC1)S(=O)(=O)O)OC1CCCCC1 (stereo not given),3.03% (inactive) and -2.61% (inactive)
5,CCCCCCCCCCCCc1ccccc1,9.43% (inactive) and 1.83% (inactive)
6,C[C@H]1C[C@@H]2[C@H]([C@@H](O)C[C@@]3(C)[C@H]2CC[C@]3(O)C(=O)CO)[C@@]2(C)C=CC(=O)C=C12,-13.3% (inactive)
7,O=C(O)CCCC[C@@H]1SC[C@@H]2NC(=O)N[C@@H]21,9.85% (inactive)
8,O=c1[nH]nnc2ccccc12,5.04% (inactive) and -0.708% (inactive)
9,CCC(O)OCCCOC (stereo not given),1.37% (inactive) and 8.84% (inactive)
10,CC[C@H](C)C(=O)O[C@H]1C[C@@H](C)C=C2C=C[C@H](C)[C@H](CC[C@@H]3C[C@@H](O)CC(=O)O3)[C@H]21,-46.9% (active) and 27.5% (active)
11,O=P(OC(CCl)CCl)(OC(CCl)CCl)OC(CCl)CCl,-54.2% (inactive) and -40.7% (inactive)
12,OCCOCCOCCO,-2.92% (inactive) and 6.58% (inactive)
13,CCCCC(CC)COC(=O)CS (stereo not given),-0.266% (inactive) and -15.8% (inactive)
14,CN(C)CCCN,5.71% (inactive) and 0.874% (inactive)
15,Nc1ccccc1[N+](=O)[O-],9.45% (inactive) and 1.58% (inactive)
16,COS(C)(=O)=O,1.76% (inactive) and -2.76% (inactive)
17,OC[C@H]1O[C@@](CO)(O[C@H]2O[C@H](CO)[C@@H](O)[C@H](O)[C@H]2O)[C@@H](O)[C@@H]1O,6.61% (inactive) and 1.2% (inactive)
18,O=C(O)c1ccccc1C(c1ccc(O)cc1)c1ccc(O)cc1,4.92% (inactive) and 4.34% (inactive)

row,SMILES,"activity change, positive = activation"
1,Cc1cccnc1,2.78% (inactive) and 3.63% (inactive)
2,CCc1cccc(C)c1N,-1.49% (inactive)
3,CC(=O)CC(=O)Nc1ccccc1C,1.06% (inactive) and 1.9% (inactive)
4,COc1ccc(Nc2ccccc2)c(C)c1,-0.657% (inactive)
5,CCCCC(CC)COC(=O)C(C#N)=C(c1ccccc1)c1ccccc1 (stereo not given),-32.9% (inactive)
6,CC(C)(N)CO,3.88% (inactive) and 1.99% (inactive)
7,Fc1ccc(Br)cc1,-0.613% (inactive) and 3.34% (inactive)
8,CC(C)CC(=O)CC(C)C,0.354% (inactive) and 0.455% (inactive)
9,ON=C1CCCCC1,-1.41% (inactive) and -1.15% (inactive)
10,CCC(O)OC(O)CC (stereo not given),4% (inactive) and 3.85% (inactive)
11,Nc1cc([N+](=O)[O-])ccc1O,-4.29% (inactive) and 0.807% (inactive)
12,Cc1cccc(O)c1,8.59% (inactive) and 2.31% (inactive)
13,CN(C)CCOCCN(C)C,-5.24% (inactive) and -0.172% (inactive)
14,CC1=C(C)S(=O)(=O)CCS1(=O)=O,10.9% (inactive)
15,COCCCOc1ccnc(CS(=O)c2nc3ccccc3[nH]2)c1C (stereo not given),-25.6% (inactive)
16,CSCCC=O,9.1% (inactive) and 4.08% (inactive)
17,CCCCCCCCCCCCCCCO,-0.174% (inactive)
